Source: PubChem (National Center for Advancing Translational Sciences (NCATS))
An excerpt weighted towards active compounds, which were near 1.3% of everything screened.
Glioma ERSR ind = induces the endoplasmic reticulum stress response in human glioma cells | hit rate 0.02% among 420,000 | U87-MG GRP78 promoter luciferase reporter, 16 h | Potency, µM, without a hit: top-dose activation, usual class: activators; note: potency is the fitted concentration of half-maximal effect; series mostly up to about 76 µM; % of control where 0% means no effect; nearly all actives have a fitted effect of over 35% in size
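Stably transfected U87-MG glioma cells carrying a GRP78-based luciferase sensor; 16 h compound incubation. Luminescence end-point read 10 min after Bright-Glo addition at room temperature.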
WRN helicase inh = blocks human WRN helicase; Q14191; WRN helicase unwinding, fluorescent forked duplex, kinetic; Potency, µM (top dose mostly 114 µM), inactives show top-dose activity change, negative = inhibition, most hits filed as inhibitors; hit rate 0.46% among 360,000; AID 651768; note: potency is the fitted concentration of half-maximal effect; % is set by controls: 0 for no effect and ±100 for the full control effect; nearly all actives have a fitted effect of over 55% in size
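Fluorescence dequenching readout, ex 525 nm/em 598 nm, kinetic mode: forked duplex DNA (100 nM final) with adjacent fluorophore and quencher unwound by WRN (20 nM final) with 2 mM ATP. Compound preincubation 15 min, room temperature.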
Pin1 inhibitor = human Pin1 inhibition | Q13526 | Pin1 FP peptide displacement, HiFluor488, 10 min | Potency, µM (series often up to 115 µM), for the others: top-dose activity, negative = inhibition, actives largely listed as inhibitors | hit rate 0.009% among 390,000; active = well fitted inhibition curve with a large enough effect in the polarisation, with a control signal flat, not every such curve was filed as active; inconclusive = small, poorly fitted or top-dose-only effect, or effect the other way, or a change in a side signal; inactive = no such curve, though single readings can be large or run the other way; the % refers to the polarisation; note: potency is the fitted concentration of half-maximal effect; % is set by controls: 0 for no effect and ±100 for the full control effect
Target sequence (Q13526 whole entry, looked up): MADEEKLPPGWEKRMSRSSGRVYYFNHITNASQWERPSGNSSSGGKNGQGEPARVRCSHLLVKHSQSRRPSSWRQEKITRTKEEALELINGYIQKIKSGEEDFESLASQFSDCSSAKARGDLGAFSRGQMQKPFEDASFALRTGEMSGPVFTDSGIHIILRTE
PI5P4Ka inh = inhibitors of human PI5P4K alpha; max response, %; AID 652105; hit rate 1.2% among 330,000; PI5P4Kalpha enzyme, ADP-Glo luminescence, 60 min; stronger effect = lower value; active = max response of -50% or lower; inconclusive = between -30% and -50%; inactive = -30% or higher; note: value at the top dose of about 77 µM; % is set by controls: 0 for no effect and ±100 for the full control effect
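qHTS, 1536-well: enzyme/substrate mix, compound by pin tool, 5 microM ATP final; RT 60 min; ADP-Glo reagents 1 (45 min) then 2 (30 min); luminescence.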
FEN1 inh = blocks human flap endonuclease 1; hit rate 0.35% among 390,000; Potency, µM (titrated, usually from 114 µM), for the others: at the top dose activity change, negative = inhibition, actives largely listed as inhibitors; Recombinant FEN1 flap cleavage, fluorescence, 15 min; AID 588795; P39748; note: potency is the fitted concentration of half-maximal effect; % is set by controls: 0 for no effect and ±100 for the full control effect; nearly all actives have a fitted effect of over 65% in size
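FEN1 at 10 nM preincubated with compounds 15 min at room temperature, then flap DNA substrate added at 50 nM final. Signal read at 0 and 15 min; concentration-response fitted with four-parameter Hill equation.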
PGK inhibitor = inhibitors of T. brucei phosphoglycerate kinase. hit rate 0.043% among 380,000. PGK/GAPDH coupled, Kinase-Glo luminescence, 60 min. P07378. Potency, µM (highest dose often 57.5 µM), for the others: at the top dose activity change, negative = inhibition, hits mostly inhibitors; note: potency is the fitted concentration of half-maximal effect; % is set by controls: 0 for no effect and ±100 for the full control effect; nearly all actives have a fitted effect of over 60% in size
Target sequence (P07378 whole entry, looked up): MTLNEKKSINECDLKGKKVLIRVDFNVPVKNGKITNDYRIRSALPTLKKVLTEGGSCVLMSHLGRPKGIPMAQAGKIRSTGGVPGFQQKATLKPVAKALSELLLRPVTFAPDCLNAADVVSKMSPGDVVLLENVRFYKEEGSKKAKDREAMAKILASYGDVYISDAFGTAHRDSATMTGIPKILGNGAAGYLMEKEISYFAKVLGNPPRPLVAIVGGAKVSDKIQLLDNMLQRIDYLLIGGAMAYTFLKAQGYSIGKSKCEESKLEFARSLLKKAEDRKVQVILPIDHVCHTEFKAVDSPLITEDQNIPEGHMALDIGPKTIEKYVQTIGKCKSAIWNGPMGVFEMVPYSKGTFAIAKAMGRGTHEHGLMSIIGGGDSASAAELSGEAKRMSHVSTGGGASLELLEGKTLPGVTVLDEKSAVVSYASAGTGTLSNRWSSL
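Recombinant glycosomal PGK reaction used 1,3-bisphosphoglycerate generated in-well by GAPDH (100nM final) in 100mM TEA pH 7.6, 5mM MgCl2, 0.01% Tween-20. After 60 minutes at room temperature, ATP was read by Kinase-Glo Plus luminescence end-point.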
The depositor's hits bear a star; i = inactive; u = inconclusive; x = no result shown; ! = not confirmed by another sample; [ ] = another dose, or the depositor's remark. Unless noted, calls come from the whole dose curve; as a rule, active = well fitted curve in the direction sought with a large enough effect; inconclusive = small, poorly fitted or top-dose-only effect, or another doubt; inactive = no such curve, though single readings can be large; an effect the other way counts as inactive or inconclusive.

SMILES | Glioma ERSR ind | WRN helicase inh | Pin1 inhibitor | PI5P4Ka inh | FEN1 inh | PGK inhibitor
C#CCOCCOCCOCCNc1nc(N2CCN(C(=O)CCCCCCCCCCNC(=O)[C@H](CCCCN)n3cc(C)nn3)CC2)nc(N2CCN(C(=O)CCCCCCCCCCNC(=O)[C@H](CCCN=C(N)N)n3cc(C[C@@H](C)CC)nn3)CC2)n1 | -11.9% | 44.7µM* | u | -51.2* | 22.4µM* | 11.6%
Cc1ccnc2ccc3ccccc3c12 | -5.3% | x | x | x | u | x
Oc1nc(Nc2cccc(Cl)c2)sc1/C=C1\C=Nc2ccccc21 | -3.2% | -30.6% | u | -61.6* | -20.4% | -2.6%
COc1ccc(OC)c(-c2cc(Cl)c3c(c2)CC(CNC(=O)[C@@H]2CCCN2C(C)=O)O3)c1 (stereo not given in full) | -3.4% | x | x | x | x | x
CCOC(=O)CS(=O)(=O)c1nc(-c2ccc(F)cc2)cc(C(F)(F)F)n1 | -17.0% | 50.1µM* | -1.1% | -10.7 | 4.2% | -6.3%
CCN1/C(=C/C=C/c2oc3ccc4ccccc4c3[n+]2CC)Oc2ccc3ccccc3c21 | -2.5% | u | u | -73.8* | u | -1.3%
CC(C)C[C@@H](CNCC(=O)[C@H](Cc1c[nH]c2ccccc12)NC(=O)c1[nH]cnc1C(=O)N[C@H](CN)CC(C)C)NC(=O)c1nc[nH]c1C(=O)N[C@@H](CC(=O)O)C(=O)O | -0.5% | -10.8% | u | u | 1.1% | 1.4%
Cc1ccc(C(=O)OCC(=O)c2ccc(CC(=O)N3CCOCC3)s2)cc1C | 8.4% | 3.0%[11.6 µM] | u | u | -4.8% | -12.7%
COCN(C#N)c1nc(N(C)C)nc(N(C)C)n1 | -3.3% | 7.2% | 1.2% | 0.6 | 3.6% | 0.8%
Nc1c(SCCC(=O)O)ccc2c1C(=O)c1ccccc1C2=O | -4.4% | u | u | -86.6* | u | -15.5%
CCCCc1cc(O)c(CCCC)c(O)c1 | 22.4µM* | -24.3% | -5.3% | -10.3 | -5.8% | -7.1%
Cc1ccccc1NC(=O)c1ccc2c(c1)C(=O)N(CC(C)C)C2=O | -1.9% | -0.2% | 0.2% | -2.2 | 1.4% | -3.5%
O=C(O)CCCCn1c(SCC(=O)Nc2ccccc2C(F)(F)F)nc2ccsc2c1=O | -2.5% | 0.2% | -0.4% | -99.2* | 4.6% | -3.8%
Cc1cc(=O)[nH]c(=O)n1Cc1ccccc1 | -3.1% | u | x | -84.4* | -5.9% | -12.9%
O=C(C=Cc1ccco1)c1ccco1 | 7.3% | -23.5% | 1.3% | -9.9 | -13.2% | -17.4%
CC[N+](C)(C)c1ccc(/C=C/c2ccnc3ccccc23)cc1 | -9.3% | x | x | x | 39.8µM* | x
Cc1ccc2nc(Cl)c(/C=N/Nc3ccc(C(=O)O)cc3)cc2c1 | -7.5% | -32.0% | -7.6% | -16.4 | 44.7µM* | -3.8%
O=c1c2cc([N+](=O)[O-])ccc2sn1-c1ccccc1 | -3.6% | 4.4% | x | -99.6* | x | -2.9%
Cc1c(C(=O)NCCN2CCC(c3ccccc3)CC2)cnn1-c1nccc(-c2cccs2)n1 | -2.8% | x | x | x | x | x
Cc1cc(NC(=O)CSc2[nH]c(=O)cc(C(F)(F)F)c2C#N)no1 | 2.8% | -9.3% | -1.4% | -74.8* | 19.4% | 0.3%
CCCCCCCCCCCCCCCC[n+]1cccc(C(=O)N(CC)CC)c1 | -6.7% | 4.1% | 8.6% | -73.2*! | u | -3.1%
Cc1cnc(SCc2ccccn2)nc1C1CCCN(C(=O)c2coc3c2C(=O)CCC3)C1 (stereo not given) | 0.2% | x | x | x | x | x
CCc1ccc(CNc2ccc(O)cc2)cc1 | u | 44.7µM* | -13.4% | -54.2* | -4.4% | u
O=[N+]([O-])c1ccc(/C=N/NC(=S)Nc2ccccc2F)o1 | -1.9% | -15.5% | -4.2% | -60.8* | -2.9% | -0.5%
COc1cc(=O)n2c(c1C(=O)NCc1nonc1C)CCN(C(=O)c1cccc(C)c1C)CC2 | 1.0% | x | x | x | x | x
CC(C)C(NS(C)(=O)=O)c1nnc2n1CCN(Cc1ccc(C#CC(C)(C)O)cc1)CC2 (stereo not given) | 1.7% | x | x | x | x | x
COc1cc(-c2ccc(Cl)cn2)cc2c1OCCN(S(=O)(=O)C[C@]13CC[C@H](CC1=O)C3(C)C)C2 | -1.7% | x | x | x | x | x
CSc1nccc(-c2cc(Cl)c3c(c2)CC(CNC(=O)c2ccc(C)nc2)O3)n1 (stereo not given) | 1.8% | x | x | x | x | x
